Screens: PubChem BioAssay, several laboratories
An excerpt weighted towards active compounds, which were near 1.4% of everything screened.
GLD-1 RNA inh: GLD-1-TGE RNA interaction inhibition (C. elegans) | Q17339 | 0.44% of 320,000 active | inhibition, % at 5.96 µM | AID 2280 | purified GLD-1 + fluorescein TGE RNA, fluorescence polarization;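 active = percent inhibition above a per-plate cutoff, the plate mean of test compounds plus 3 SD, cut at about 30% in these data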;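 also: 0% = DMSO wells with GLD-1 and probe and 100% = wells lacking GLD-1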
E coli Lon inh: inhibitors of E. coli Lon protease; 0.42% of 360,000 active; P0A9M0; purified E. coli Lon protease, fluorescence polarization; inhibition, % at 7.94 µM; in the data active = inhibition above about 13%, passing the limit was not always enough;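 also: 0% = enzyme with probe and DMSO and 100% = no enzyme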
Target sequence (P0A9M0 whole entry, looked up): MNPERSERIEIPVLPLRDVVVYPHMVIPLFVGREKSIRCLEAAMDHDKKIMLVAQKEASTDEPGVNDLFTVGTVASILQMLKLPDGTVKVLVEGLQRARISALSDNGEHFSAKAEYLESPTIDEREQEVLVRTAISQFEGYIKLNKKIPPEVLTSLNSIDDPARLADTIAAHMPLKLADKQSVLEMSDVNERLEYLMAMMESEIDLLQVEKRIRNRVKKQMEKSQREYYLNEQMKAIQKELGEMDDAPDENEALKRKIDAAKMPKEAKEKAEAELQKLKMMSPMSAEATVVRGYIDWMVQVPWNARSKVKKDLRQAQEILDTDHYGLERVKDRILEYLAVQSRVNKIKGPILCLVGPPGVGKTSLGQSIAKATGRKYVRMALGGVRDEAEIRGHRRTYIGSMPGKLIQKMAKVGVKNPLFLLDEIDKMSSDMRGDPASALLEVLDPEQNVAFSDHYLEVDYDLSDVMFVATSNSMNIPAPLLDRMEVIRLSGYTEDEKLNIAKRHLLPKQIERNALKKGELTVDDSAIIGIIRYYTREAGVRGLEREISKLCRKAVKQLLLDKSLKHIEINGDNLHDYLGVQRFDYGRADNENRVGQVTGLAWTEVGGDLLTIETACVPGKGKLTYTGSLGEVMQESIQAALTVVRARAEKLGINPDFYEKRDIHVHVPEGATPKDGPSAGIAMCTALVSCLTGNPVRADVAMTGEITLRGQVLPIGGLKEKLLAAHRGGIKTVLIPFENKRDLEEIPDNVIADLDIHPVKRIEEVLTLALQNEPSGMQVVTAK
EBV gp42 block: blocks Epstein-Barr virus glycoprotein 42 binding; Q1HVG2; Fluorescence polarization binding assay, mP read-out; inhibition, % (tested at 21.74 µM); 0.42% of 220,000 active; in the data active = inhibition above about 50%
MEX-5 binding: C. elegans MEX-5 TCR-2 RNA binding activity; Q9XUB2; MEX-5/FITC-TCR2 RNA binding, fluorescence polarization; active compounds read low; activity score (negative = inhibition of binding), % at 10 µM; 0.38% of 300,000 active; AID 1832;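 active = inhibition past about -25% in most replicates, and total fluorescence under double the plate's negative control median, limit read from the data; inconclusive = replicates evenly split on the limit, or fluorescence at least double controls; inactive = too little inhibition in most replicates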;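 also: 0% = DMSO and -100% = 5 µM competing unlabeled TCR2 RNA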
MCL1 BIM primary: inhibitors of human MCL1 binding to BIM-BH3 peptide | 0.68% of 320,000 active | GST-MCL1 / FITC-Bim-BH3 fluorescence polarization | inhibition, % at 10.9 µM | Q07820 | AID 2057;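 active = inhibition above the mean inhibition of all tested compounds plus 3 SD, set per campaign, cut at about 40% in these data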;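 also: 0% = DMSO wells and 100% = unlabeled Bim-BH3 peptide control; higher means more loss of mP so more displacement of Bim peptide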
BCLXL inh: blocks human Bcl-xL binding to Bim BH3 peptide; Q07817; GST-Bcl-xL / FITC-Bim BH3 peptide fluorescence polarization; inhibition, % at 10.9 µM; 0.7% of 320,000 active;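 active = inhibition above the mean of all tested compounds plus 3 SD, cutoff set per campaign, cut at about 30% in these data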;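 also: 0% = DMSO wells and 100% = unlabeled Bim-BH3 peptide competitor; inhibitors lower millipolarization by displacing the labeled peptide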
BCLXL inh confirm: Bcl-xL (human) inhibition, MCL1 counter-screen confirmation | shares compounds with MCL1 BIM primary | GST-Bcl-xL / FITC-Bim BH3 peptide FP binding | inhibition, % at 10.9 µM | 54% of 1,700 active | AID 2166;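 active = inhibition above a cutoff equal to the mean inhibition of all tested compounds plus 3 SD, cut at about 30% in these data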;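 also: 0% = DMSO wells and 100% = unlabeled Bim BH3 control peptide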
MCL1 inh confirm: MCL1-BIM-BH3 interaction inhibition, confirmation; shares compounds with MCL1 BIM primary; GST-MCL1 / FITC-Bim-BH3 fluorescence polarization; inhibition, % at 10.9 µM; 61% of 1,700 active; AID 2168;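 active = inhibition above the average of all tested compounds plus 3 SD, cut at about 40% in these data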;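 also: 0% = DMSO wells and 100% = unlabeled Bim-BH3 control peptide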
The depositor's hits bear a star; u = inconclusive; x = no result given; + = active, no number.

SMILES	GLD-1 RNA inh	E coli Lon inh	EBV gp42 block	MEX-5 binding	MCL1 BIM primary	BCLXL inh	BCLXL inh confirm	MCL1 inh confirm
O=C(CSc1nc2nn(-c3ccccc3)c(=O)c-2c2n1CCCCC2)c1ccc(O)c(O)c1	-1	-5	x	x	77*	21	33*	82*
O=C(Nc1ccccc1N1CCCC1)c1ccc([N+](=O)[O-])o1	1	-13	x	5	8	9	x	x
CCN(CC)c1ccc2c(c1)CCCN2	90*	x	-20	-8	128*	105*	28	19
Oc1cccc2cc3cccc(O)c3c(O)c12	25	10	15	-2	51*	43*	43*	50*
Cc1ccc2c(c1)C1C=CCC1C(C(=O)NCCCN1CCOCC1)N2 (centres undefined)	-2	0	x	0	5	5	x	x
COc1ccc(NC(=O)c2cc(S(=O)(=O)N3CCCCC3)c[nH]2)cc1Cl	3	7	x	3	12	9	x	x
O=C(O)CN1C(=O)/C(=C\c2cc(Br)ccc2OCc2ccc([N+](=O)[O-])cc2)SC1=S	-1	-12	x	-2	72*	28	37*	61*
O=C(NCC1CCCO1)c1nn2c(C(F)(F)F)cc(-c3ccco3)nc2c1Cl (centres undefined)	2	-4	x	-4	0	-1	x	x
O=S(=O)(NCc1ccco1)c1cccc2cccnc12	4	-6	-22	-2	154*	12	20	29
Nc1ccc(N)c(C(=O)O)c1	21	43*	108*	-9	101*	58*	72*	112*
Cc1ccc(NC(=S)N2CCN(S(C)(=O)=O)CC2)cc1C	x	9	x	x	x	x	x	x
Cc1nn(C)c(Sc2ccccc2N)c1[N+](=O)[O-]	-1	-5	-1	0	16	11	x	x
Nc1ccc(Nc2ccccc2)c(S(=O)(=O)O)c1	2	-4	13	u	42*	25	48*	78*
CCOc1ccc(NS(=O)(=O)c2cc(C(=O)NCCCN3CCCC3=O)ccc2C)cc1	7	-2	x	x	-1	0	x	x
CCC(C)[C@H](NC(=O)NCCC1=CCCCC1)C(=O)OC (some centres undefined)	0	-4	-19	-2	3	3	x	x
Cc1ccc(-c2c3c([nH]c(=S)c2C#N)CCCC3)o1	1	-2	-6	1	43*	27	25	20
CN1CCN(C(c2ccc(Cl)cc2)c2cc(Cl)c3cccnc3c2O)CC1 (centres undefined)	8	-5	x	-11	43*	18	36*	95*
O=C(CN1C(=O)/C(=C2\SC(=S)N(CCS(=O)(=O)O)C2=O)c2ccccc21)Nc1cccc(Br)c1	0	-1	x	0	103*	21	26	94*
CC1(C)Cc2ccccc2C(NNC(=O)c2cccnc2)=N1	0	14	-16	0	7	5	x	x
CCN1CCc2nc3sc(C(=O)Nc4cccnc4Cl)c(N)c3cc2C1	28	-25	x	-9	54*	46*	10	-3
CCOc1ccc(N(CC(=O)N2CCC(Cc3ccccc3)CC2)S(C)(=O)=O)cc1	-3	9	-1	-1	0	3	x	x
O=c1cc(-c2ccccc2)oc2cc(O)ccc12	x	0	x	x	x	x	x	x
O=C(CSc1nc(-c2ccc(F)cc2)cs1)Nc1ccccn1	1	1	-26	1	64*	-2	9	6
O=S(=O)(c1cc(O)ccc1O)c1cccc2c(S(=O)(=O)c3cc(O)ccc3O)cccc12	8	-4	x	-3	46*	9	24	52*
CC(=O)N1CCc2c(sc(NC(=O)c3ccc(S(=O)(=O)N(C)C)cc3)c2C#N)C1	3	-14	x	1	41*	1	38*	39
SMILES	GLD-1 RNA inh	E coli Lon inh	EBV gp42 block	MEX-5 binding	MCL1 BIM primary	BCLXL inh	BCLXL inh confirm	MCL1 inh confirm
Oc1ccc2ccccc2c1N=Nc1ccccn1	-5	-6	0	-8	8	2	x	x
CCOc1ccc(NS(=O)(=O)c2cc(C(=O)N(CC)CC(=O)NCc3cccs3)ccc2C)cc1	6	-2	x	4	5	5	x	x
N#CC1=C(N)SC(N)=C(C#N)C1c1ccoc1	21	x	-29	-7	80*	67*	4	-4
CCN1CCc2c(sc(NC(=O)Nc3ccc(Cl)c(Cl)c3)c2C(N)=O)C1	-34	-269	18	x	87*	40*	54*	56*
O=c1[nH]c2ccccc2c2nc3ccccn3c12	3	7	-10	1	-2	3	x	x
O=C(N/C(=C/c1ccc(Br)cc1)C(=O)N1CCOCC1)c1ccco1	5	4	x	-4	4	3	x	x
CCCCN(C(=O)CN1C(=O)C2CCCCC2C1=O)c1c(N)n(CCCC)c(=O)[nH]c1=O (centres undefined)	5	-4	x	-4	-15	-7	x	x
COC(=O)CCC(=O)OC1(C)C(=O)C2=COC(c3ccc(OC)cc3)=CC2=C(Br)C1=O (centres undefined)	16	x	2	-9	56*	33*	32*	57*
Cc1ccc(OCC(=O)N/N=C/C=C/c2ccco2)cc1	9	-11	-18	-2	40*	18	55*	71*
O=C(O)c1cc(-c2ccc(/C=C3/SC(=S)N(Cc4ccccc4)C3=O)o2)ccc1Cl	x	-116	-105	x	x	x	x	x
O=S(=O)(O)c1cc(O)c2c(O)c(N=Nc3cc(Cl)ccc3O)c(S(=O)(=O)O)cc2c1	3	45*	x	-46*	56*	29	36*	57*
CCN1CCN(Cc2c(O)ccc3c2O/C(=C\c2ccccc2)C3=O)CC1	18	-47	-1	-34*	55*	54*	59*	62*
COc1cccc(COC(=O)Cc2ccc(S(=O)(=O)N3CCOCC3)s2)c1OC	1	16	x	x	8	7	x	x
O=C(CSc1nnc2ccccn12)Nc1ccc(S(=O)(=O)N2CCOCC2)cc1	-4	3	-7	0	-4	4	x	x
CCc1noc(C)c1C(=O)NNC(=O)c1ccc(N(CC)CC)cc1	2	0	x	x	-2	6	x	x
C[C@H](CO)N1C[C@H](C)[C@@H](CN(C)C(=O)NC2CCCCC2)Oc2c(NS(=O)(=O)c3cn(C)cn3)cccc2C1=O	3	3	x	x	x	x	x	x
O=C(O)CC1S/C(=N/N=C/c2ccc(-c3ccc(Cl)c([N+](=O)[O-])c3)o2)NC1=O (centres undefined)	3	3	9	-9	41*	19	12	37
COC(=O)C1=COC(C)C2CN3CCc4c([nH]c5cc(OC)c(OC)cc45)C3CC12 (centres undefined)	53*	37	74*	-35*	96*	92*	94*	113*
